# From the supplement of paper PMC8728848
# This is one part of a sample in which the strongest signals are shown more often than they occur.
# B1: Di AAL2 (Agrocybe aegerita) (protein)
# chain: MTSNVITQDLPIPVASRGFADIVGFGLDGVVIGRNAVNLQPFLAVKNFAQNAGGWLTTKHVRLIADTTGTGKGDIVGFGNAGVYVSVNNGKNTFADPPKMVIANFGYDAGGWRVEKHLRYLADIRKIGRADIIGFGEKGVLVSRNNGGLNFGPATLVLKDFGYDAGGWRLDRHLRFLADVTGNGHLDIVGFGDKHVFISRNNGDGTFAPAKSVIDNFCIDAGGWKIGDHPRFVADLTGDGTADIIGCGKAGCWVALNNGGGVFGQVKLVINDFGTDKGWQAAKHPRFIADLTGNGRGDVVGFGNAGVYVALNNGDGTFQSAKLVLKDFGVQQGWTVSKHRRFVVDLTGDGCADIIGFGEKETLVSYNDGKGNFGPVKALTNDFSFSGGKWAPETTVCWMANLDSSRHPAPAPMTSNVITQDLPIPVASRGFADIVGFGLDGVVIGRNAVNLQPFLAVKNFAQNAGGWLTTKHVRLIADTTGTGKGDIVGFGNAGVYVSVNNGKNTFADPPKMVIANFGYDAGGWRVEKHLRYLADIRKIGRADIIGFGEKGVLVSRNNGGLNFGPATLVLKDFGYDAGGWRLDRHLRFLADVTGNGHLDIVGFGDKHVFISRNNGDGTFAPAKSVIDNFCIDAGGWKIGDHPRFVADLTGDGTADIIGCGKAGCWVALNNGGGVFGQVKLVINDFGTDKGWQAAKHPRFIADLTGNGRGDVVGFGNAGVYVALNNGDGTFQSAKLVLKDFGVQQGWTVSKHRRFVVDLTGDGCADIIGFGEKETLVSYNDGKGNFGPVKALTNDFSFSGGKWAPETTVCWMANLDSSRH
# Legend:
# Test in all cases: glycan array binding signal (z-score within array); higher = stronger binding
# Settings in all cases: glycan notation: IUPAC condensed, linker removed
# [1] = target: Fuc(a1-2)Gal(b1-3)GalNAc(a1-3)[Fuc(a1-2)]Gal(b1-4)GlcNAc
# In short: (§1)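 Glycan array binding is given as a within-array Z-score, which can be read as non-binding when negative. The arrays, 3228 of them, came from the Consortium for Functional Glycomics database and were retained only where the protein sequence was available. Z-scores were averaged across arrays of the same protein sequence at different concentrations or buffers and across linkers.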
# [2] = target: Fuc(a1-2)Gal(b1-3)GlcNAc(b1-3)[Neu5Ac(a2-6)Gal(b1-4)GlcNAc(b1-6)]Gal(b1-4)Glc
# In short: as §1
# [3] = target: Fuc(a1-2)[Gal(a1-3)]Gal(b1-3)GlcNAc
# In short: as §1
# [4] = target: Fuc(a1-2)[Gal(a1-3)]Gal(b1-3)GlcNAc(b1-3)GalNAc
# In short: as §1
# [5] = target: Fuc(a1-2)[Gal(a1-3)]Gal(b1-4)GlcNAc(b1-3)[Fuc(a1-2)[Gal(a1-3)]Gal(b1-4)GlcNAc(b1-6)]GalNAc
# In short: as §1
# [6] = target: Fuc(a1-2)[GalNAc(a1-3)]Gal(b1-3)GlcNAc
# In short: as §1
# [7] = target: Fuc(a1-2)[GalNAc(b1-3)]Gal
# In short: as §1
# [8] = target: Fuc(a1-3)[Gal(b1-4)]Glc6S
# In short: as §1
# Gal(a1-3)Gal = target: Gal(a1-3)Gal
# In short: as §1
# [9] = target: Gal(a1-4)Gal(b1-4)GlcNAc(b1-2)Man(a1-3)[Gal(a1-4)Gal(b1-4)GlcNAc(b1-2)Man(a1-6)]Man(b1-4)GlcNAc(b1-4)GlcNAc
# In short: as §1
# Gal(b1-2)Gal = target: Gal(b1-2)Gal
# In short: as §1
# [10] = target: Gal(b1-3)GalNAc(b1-3)Gal(a1-4)Gal(b1-4)Glc
# In short: as §1
# [11] = target: Gal(b1-3)GalNAc(b1-4)[Neu5Ac(a2-3)]Gal(b1-4)Glc
# In short: as §1
# [12] = target: Gal(b1-3)GlcNAc(b1-6)Gal(b1-4)GlcNAc
# In short: as §1
# [13] = target: Gal(b1-3)[Fuc(a1-4)]GlcNAc(b1-3)Gal(b1-4)[Fuc(a1-3)]GlcNAc
# In short: as §1
# [14] = target: Gal(b1-4)GlcNAc(b1-2)Man(a1-3)[Gal(b1-4)GlcNAc(b1-2)Man(a1-6)]Man(b1-4)GlcNAc(b1-4)[Fuc(a1-6)]GlcNAc
# In short: as §1
# [15] = target: Gal(b1-4)GlcNAc(b1-2)[Gal(b1-4)GlcNAc(b1-4)]Man(a1-3)[GlcNAc(b1-4)][Gal(b1-4)GlcNAc(b1-2)Man(a1-6)]Man(b1-4)GlcNAc(b1-4)GlcNAc
# In short: as §1
# [16] = target: Gal(b1-4)GlcNAc(b1-3)Gal(b1-4)GlcNAc(b1-3)Gal(b1-4)GlcNAc(b1-2)Man(a1-3)[Gal(b1-4)GlcNAc(b1-3)Gal(b1-4)GlcNAc(b1-3)Gal(b1-4)GlcNAc(b1-2)Man(a1-6)]Man(b1-4)GlcNAc(b1-4)[Fuc(a1-6)]GlcNAc
# In short: as §1
# [17] = target: Gal(b1-4)GlcNAc(b1-6)[Gal(b1-4)GlcNAc(b1-3)]GalNAc
# In short: as §1
# Gal3S(b1-3)GalNAc = target: Gal3S(b1-3)GalNAc
# In short: as §1
# Gal4S6S(b1-4)GlcNAc = target: Gal4S6S(b1-4)GlcNAc
# In short: as §1
# [18] = target: GlcNAc(a1-4)Gal(b1-4)GlcNAc(b1-3)Gal(b1-4)GlcNAc
# In short: as §1
# [19] = target: GlcNAc(b1-3)Gal(b1-4)GlcNAc(b1-2)[GlcNAc(b1-3)Gal(b1-4)GlcNAc(b1-6)]Man(a1-6)[GlcNAc(b1-3)Gal(b1-4)GlcNAc(b1-2)Man(a1-3)]Man(b1-4)GlcNAc(b1-4)GlcNAc
# In short: as §1
# [20] = target: GlcNAc(b1-3)Gal(b1-4)GlcNAc(b1-3)Gal(b1-4)GlcNAc(b1-2)Man(a1-3)[GlcNAc(b1-3)Gal(b1-4)GlcNAc(b1-3)Gal(b1-4)GlcNAc(b1-2)Man(a1-6)]Man(b1-4)GlcNAc(b1-4)GlcNAc
# In short: as §1
# [21] = target: GlcNAc(b1-3)Gal(b1-4)GlcNAc(b1-3)Gal(b1-4)GlcNAc(b1-2)Man(a1-3)[GlcNAc(b1-3)Gal(b1-4)GlcNAc(b1-3)Gal(b1-4)GlcNAc(b1-2)Man(a1-6)]Man(b1-4)GlcNAc(b1-4)[Fuc(a1-6)]GlcNAc
# In short: as §1
# [22] = target: GlcNAc(b1-3)Gal(b1-4)GlcNAc(b1-3)Gal(b1-4)GlcNAc(b1-2)[GlcNAc(b1-3)Gal(b1-4)GlcNAc(b1-3)Gal(b1-4)GlcNAc(b1-6)]Man(a1-6)[GlcNAc(b1-3)Gal(b1-4)GlcNAc(b1-3)Gal(b1-4)GlcNAc(b1-2)Man(a1-3)]Man(b1-4)GlcNAc(b1-4)[Fuc(a1-6)]GlcNAc
# In short: as §1
# [23] = target: GlcNAc(b1-3)Gal(b1-4)GlcNAc(b1-3)Gal(b1-4)GlcNAc(b1-3)Gal(b1-4)GlcNAc(b1-2)Man(a1-3)[GlcNAc(b1-3)Gal(b1-4)GlcNAc(b1-3)Gal(b1-4)GlcNAc(b1-3)Gal(b1-4)GlcNAc(b1-2)Man(a1-6)]Man(b1-4)GlcNAc(b1-4)GlcNAc
# In short: as §1
# [24] = target: GlcNAc(b1-3)Gal(b1-4)GlcNAc(b1-3)Gal(b1-4)GlcNAc(b1-3)Gal(b1-4)GlcNAc(b1-2)Man(a1-3)[GlcNAc(b1-3)Gal(b1-4)GlcNAc(b1-3)Gal(b1-4)GlcNAc(b1-3)Gal(b1-4)GlcNAc(b1-2)Man(a1-6)]Man(b1-4)GlcNAc(b1-4)[Fuc(a1-6)]GlcNAc
# In short: as §1
# [25] = target: GlcNAc(b1-3)Gal(b1-4)GlcNAc(b1-3)Gal(b1-4)GlcNAc(b1-3)Gal(b1-4)GlcNAc(b1-2)[GlcNAc(b1-3)Gal(b1-4)GlcNAc(b1-3)Gal(b1-4)GlcNAc(b1-3)Gal(b1-4)GlcNAc(b1-6)]Man(a1-6)[GlcNAc(b1-3)Gal(b1-4)GlcNAc(b1-3)Gal(b1-4)GlcNAc(b1-3)Gal(b1-4)GlcNAc(b1-2)Man(a1-3)]Man(b1-4)GlcNAc(b1-4)[Fuc(a1-6)]GlcNAc
# In short: as §1
# [26] = target: GlcNAc(b1-3)Gal(b1-4)GlcNAc(b1-3)Gal(b1-4)GlcNAc(b1-3)Gal(b1-4)GlcNAc(b1-3)Gal(b1-4)GlcNAc(b1-2)Man(a1-3)[GlcNAc(b1-3)Gal(b1-4)GlcNAc(b1-3)Gal(b1-4)GlcNAc(b1-3)Gal(b1-4)GlcNAc(b1-3)Gal(b1-4)GlcNAc(b1-2)Man(a1-6)]Man(b1-4)GlcNAc(b1-4)GlcNAc
# In short: as §1
binder,measurement,setting,value
B1,glycan array binding signal (z-score),[1],-0.31
same,glycan array binding signal (z-score),[2],-0.337
same,glycan array binding signal (z-score),[3],-0.338
same,glycan array binding signal (z-score),[4],-0.312
same,glycan array binding signal (z-score),[5],-0.292
same,glycan array binding signal (z-score),[6],-0.172
same,glycan array binding signal (z-score),[7],-0.337
same,glycan array binding signal (z-score),[8],-0.322
same,glycan array binding signal (z-score),Gal(a1-3)Gal,-0.332
same,glycan array binding signal (z-score),[9],5.32
same,glycan array binding signal (z-score),Gal(b1-2)Gal,-0.333
same,glycan array binding signal (z-score),[10],-0.331
same,glycan array binding signal (z-score),[11],-0.314
same,glycan array binding signal (z-score),[12],-0.333
same,glycan array binding signal (z-score),[13],-0.331
same,glycan array binding signal (z-score),[14],-0.343
same,glycan array binding signal (z-score),[15],-0.313
same,glycan array binding signal (z-score),[16],-0.209
same,glycan array binding signal (z-score),[17],-0.313
same,glycan array binding signal (z-score),Gal3S(b1-3)GalNAc,-0.334
same,glycan array binding signal (z-score),Gal4S6S(b1-4)GlcNAc,-0.338
same,glycan array binding signal (z-score),[18],2.68
same,glycan array binding signal (z-score),[19],5.83
same,glycan array binding signal (z-score),[20],3.47
same,glycan array binding signal (z-score),[21],3.72
same,glycan array binding signal (z-score),[22],5.12
same,glycan array binding signal (z-score),[23],5.42
same,glycan array binding signal (z-score),[24],4.23
same,glycan array binding signal (z-score),[25],5.39
same,glycan array binding signal (z-score),[26],5.42
